In the library only some 21% were active in any assay of this set; here they are far more common.
TDP1 cell CPT – qHTS for Inhibitors of human tyrosyl-DNA phosphodiesterase 1 (TDP1): qHTS in cells in presence of CPT | 420,000 tested, 12% active | AID 686979, 2013 | Potency, µM (series often up to 46.2 µM), without a hit: at the highest dose activity change, negative = growth inhibition, hits mostly inhibitors | chicken DT40 Tdp1-/-;hTDP1 cells + 20 nM CPT, ATP luminescence, 48 h; note: potency is the fitted concentration of half-maximal effect; nearly all actives have a fitted effect of over 55% in size
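Chicken DT40 Tdp1-/- cells stably complemented with human TDP1 were seeded at 400 cells/well in medium containing 20 nM camptothecin, exposed to pin-transferred compounds, and grown at 37 °C for at least 48 hr. Viability was read as ATP luminescence.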
RORgamma inh – qHTS for inhibitors of ROR gamma transcriptional activity | Nuclear receptor ROR-gamma (Mus musculus), P51450 | Drosophila S2 Gal4-RORgamma UAS-luciferase reporter, 20 h | Potency, µM (titrated, usually from 53.6 µM), inactives show at the highest dose activity change, negative = inhibition, hits mostly inhibitors | 310,000 tested, 5.4% active; note: potency is the fitted concentration of half-maximal effect; nearly all actives have a fitted effect of over 60% in size
Target sequence (P51450 whole entry, looked up, the tested form may be a part): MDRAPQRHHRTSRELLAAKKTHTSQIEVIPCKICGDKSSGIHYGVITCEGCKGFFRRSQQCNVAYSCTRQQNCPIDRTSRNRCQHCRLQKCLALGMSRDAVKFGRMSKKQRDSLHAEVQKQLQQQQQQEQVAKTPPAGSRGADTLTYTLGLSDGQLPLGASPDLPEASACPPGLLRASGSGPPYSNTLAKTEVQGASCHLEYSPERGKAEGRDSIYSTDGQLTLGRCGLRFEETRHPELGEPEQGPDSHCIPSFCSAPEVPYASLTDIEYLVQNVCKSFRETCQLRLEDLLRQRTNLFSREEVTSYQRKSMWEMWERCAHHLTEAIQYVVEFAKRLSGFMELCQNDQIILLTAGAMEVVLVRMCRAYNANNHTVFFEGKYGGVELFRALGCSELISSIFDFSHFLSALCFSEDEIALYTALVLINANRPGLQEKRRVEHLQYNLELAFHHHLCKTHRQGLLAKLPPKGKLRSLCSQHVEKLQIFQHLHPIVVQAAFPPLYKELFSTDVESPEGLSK
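Stable Schneider cell line, Gal4 DNA-binding domain fused to ROR gamma, UAS-luciferase. Cmpd 1 hr RT → CuSO4 700 uM final → 20 hr RT → luciferase reagent 10 min → luminescence.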
ELG1 DNA repair – qHTS screen for small molecules that inhibit ELG1-dependent DNA repair in human embryonic kidney (HEK293T) cells expressing luciferase-tagged ELG1; HEK293T ELG1-luciferase reporter, luminescence, 16 h; DNA damage induced by 5-fluorouridine; Potency, µM (titrated, usually from 46.1 µM), inactives show at the highest dose activity change, negative = inhibition, usual class: inhibitors; 330,000 tested, 2.3% active; AID 504467, 2011; note: potency is the fitted concentration of half-maximal effect; nearly all actives have a fitted effect of over 55% in size
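Cells (2,000 per well) received 5-fluorouridine plus test compound or DMSO and were incubated 16 hr at 37 °C, 5% CO2. Luciferase activity was read by luminescence 30 min after ONE-Glo addition; signal suppression marked inhibition of damage-induced ELG1 function.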
Gal4-VP16 FLuc – VP16 counterscreen qHTS for inhibitors of ROR gamma transcriptional activity; Potency, µM (titrated, usually from 53.6 µM), without a hit: top-dose activity, negative = inhibition, actives largely listed as inhibitors; Drosophila S2 Gal4-VP16 UAS-luciferase, luminescence, 20 h; AID 2546, 2010; 310,000 tested, 3.5% active;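 note: Gal4-VP16 expression switched on by copper sulfate through the metallothionein promoter; potency is the fitted concentration of half-maximal effect; nearly all actives have a fitted effect of over 50% in size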
IL1B secr inh – qHTS for Inhibitors of Inflammasome Signaling: IL-1-beta AlphaLISA Primary Screen; THP-1 LPS/ATP IL-1B secretion, AlphaLISA, 16 h; stronger effect = lower value; activity change, % at 57.5 µM; 360,000 tested, 4.7% active; in the data active = activity change below about -50%; inconclusive = mostly about -30% to -49%
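Secreted IL-1B measured by AlphaLISA bead assay after 16 h compound exposure of THP-1 cells; compounds (final up to 57.5 uM) added 1 h before LPS (250 ng/mL) and ATP (1.25 mM) stimulation; lower signal means less secretion.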
DT40 TDP1 no CPT – qHTS for Inhibitors of human tyrosyl-DNA phosphodiesterase 1 (TDP1): qHTS in cells in absence of CPT | DT40 Tdp1-/- hTDP1 cells, no CPT, ATP luminescence, 48 h | Potency, µM (top dose mostly 46.2 µM), without a hit: top-dose activity change, negative = growth inhibition, most hits filed as inhibitors | 420,000 tested, 15% active | AID 686978, 2013; note: potency is the fitted concentration of half-maximal effect; nearly all actives have a fitted effect of over 55% in size
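Compound effects on proliferation are scored in DT40 Tdp1-/-;hTDP1 cells in the absence of CPT. ATP levels (CellTiter-Glo luminescence) are recorded after a ≥48 hr, 37 °C incubation.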
* = called active by the depositor; ! = a repeat was not active. Unless noted, calls come from the whole dose curve; as a rule, active = well fitted curve in the direction sought with a large enough effect; inconclusive = small, poorly fitted or top-dose-only effect, or another doubt; inactive = no such curve, though single readings can be large; an effect the other way counts as inactive or inconclusive. % is set by controls: 0 for no effect and ±100 for the full control effect.

Results for O=[N+]([O-])c1cccc(NC(=S)Nc2nc(-c3ccccc3Cl)cs2)c1 ?
TDP1 cell CPT: inconclusive; RORgamma inh: 2µM*; ELG1 DNA repair: inconclusive; Gal4-VP16 FLuc: 2.5µM*; IL1B secr inh: -59*; DT40 TDP1 no CPT: 18µM*

Results for CCOC(=O)c1cnn(-c2nc3sc4c(c3c(=O)[nH]2)CCCC4)c1N ?
RORgamma inh: 0.56µM*; ELG1 DNA repair: -8%; Gal4-VP16 FLuc: 0.79µM*

How did Cc1ccc(C(=O)NC2c3ccccc3-c3ccccc32)cc1 do in these assays?
TDP1 cell CPT: 2.9µM*; RORgamma inh: inconclusive; ELG1 DNA repair: inconclusive; Gal4-VP16 FLuc: 1%; IL1B secr inh: 14; DT40 TDP1 no CPT: 3.7µM*

Results for O=C(NCCC1CCCCN1S(=O)(=O)c1ccccc1)C(=O)NC1CC1 (stereo not drawn) ?
TDP1 cell CPT: 1%; ELG1 DNA repair: -1%; IL1B secr inh: -14; DT40 TDP1 no CPT: -2%

Results for Cc1cc(C)cc(NC(=O)c2cc(S(=O)(=O)N3CCOCC3)cn2C)c1 ?
TDP1 cell CPT: 8%; DT40 TDP1 no CPT: -12%

What do the screens show for `CC(=O)N1CCN(S(=O)(=O)c2cccc(C(=O)NNC(=O)COc3ccc(F)cc3)c2)CC1`?
TDP1 cell CPT: -1%; ELG1 DNA repair: 15%; IL1B secr inh: 73; DT40 TDP1 no CPT: -3%

What do the screens show for `CCOC(=O)c1nnn2c1nc(N1CCOCC1)c1ccccc12`?
TDP1 cell CPT: -6%; RORgamma inh: 31%; ELG1 DNA repair: 17%; Gal4-VP16 FLuc: -1%; IL1B secr inh: -2; DT40 TDP1 no CPT: -14%

Results for COc1ccc(-c2cc3nc(C)c(CCC(=O)Nc4cccc(C(F)(F)F)c4)c(C)n3n2)c(OC)c1 ?
TDP1 cell CPT: -1%; DT40 TDP1 no CPT: -27%

What do the screens show for `CC(C)COCC(CN(Cc1ccccc1)c1ccccc1)N1CCCC1` (stereo not drawn)?
TDP1 cell CPT: 10µM*!; RORgamma inh: inconclusive; Gal4-VP16 FLuc: inconclusive; IL1B secr inh: -83*; DT40 TDP1 no CPT: 26µM*

What do the screens show for `O=C(CCCOc1ccc(Br)cc1)Nc1nnc(C2CC2)s1`?
TDP1 cell CPT: -13%; ELG1 DNA repair: 10%; IL1B secr inh: 0; DT40 TDP1 no CPT: -6%

Results for COCC(=O)N1CCC(Oc2ccc(C(=O)N3CCN(C)C[C@@H]3C(C)C)cc2)CC1 ?
TDP1 cell CPT: 15%; RORgamma inh: -21%; ELG1 DNA repair: 3%; Gal4-VP16 FLuc: -2%; IL1B secr inh: 6; DT40 TDP1 no CPT: -5%

What do the screens show for `Fc1ccc2cnc(-c3ccccc3)c(-c3cccc(C(F)(F)F)c3)c2c1`?
TDP1 cell CPT: 16µM*; ELG1 DNA repair: 20%; IL1B secr inh: 26; DT40 TDP1 no CPT: 18µM*

How did Cc1cc(C(=O)NNC(=S)NCc2ccccc2)cs1 do in these assays?
TDP1 cell CPT: -9%; RORgamma inh: -23%; ELG1 DNA repair: 6%; Gal4-VP16 FLuc: -4%; IL1B secr inh: 4; DT40 TDP1 no CPT: inconclusive

What do the screens show for `CC1(OC(=O)C2CCCC2)C(=O)C=C2C=C(c3ccsc3)N(CCCCO)C=C2C1=O` (stereo not drawn)?
TDP1 cell CPT: -16%; RORgamma inh: 6%; ELG1 DNA repair: 15%; Gal4-VP16 FLuc: 6%; IL1B secr inh: -1; DT40 TDP1 no CPT: -8%

Results for Cc1ccc(-n2ncc3c(N(CCO)Cc4ccccc4)ncnc32)cc1 ?
TDP1 cell CPT: 12µM*; DT40 TDP1 no CPT: 8.2µM*

What do the screens show for `CC1(C)C[C@H](O)[C@@]23C[C@@H](OC2=O)[C@]2(C)C(=CCC4[C@@]5(C)CC[C@H](O)C(C)(C)C5CC[C@]42C)[C@@H]3C1` (stereo partly drawn)?
TDP1 cell CPT: -10%; IL1B secr inh: 32; DT40 TDP1 no CPT: inconclusive

Results for CN(C)S(=O)(=O)c1cccc(N=C2SCCN2Cc2ccccc2)c1 ?
TDP1 cell CPT: inconclusive; RORgamma inh: 27%; ELG1 DNA repair: 18µM*; Gal4-VP16 FLuc: inconclusive; IL1B secr inh: -9; DT40 TDP1 no CPT: 21µM*

What do the screens show for `COCc1n[nH]c(=S)n1-c1cccc2ccccc12`?
TDP1 cell CPT: 2%; RORgamma inh: inconclusive; ELG1 DNA repair: 0%; Gal4-VP16 FLuc: -10%; IL1B secr inh: 10; DT40 TDP1 no CPT: 1%

What do the screens show for `Cc1cccc(N2CCN(S(=O)(=O)c3c(C)[nH]c(C)c3C(=O)N3CCCC3)CC2C)c1` (stereo not drawn)?
TDP1 cell CPT: -27%; RORgamma inh: 3%; ELG1 DNA repair: 5%; Gal4-VP16 FLuc: 1%; IL1B secr inh: -9; DT40 TDP1 no CPT: -7%

How did CC1CCCC(C)N1C(=O)/C=C/c1ccc(S(=O)(=O)N2CCOCC2)cc1 (stereo not drawn) do in these assays?
TDP1 cell CPT: inconclusive; ELG1 DNA repair: 13µM*; IL1B secr inh: 0; DT40 TDP1 no CPT: inconclusive

How did O=[N+]([O-])c1cccc2c(Cl)ccnc12 do in these assays?
TDP1 cell CPT: inconclusive; RORgamma inh: -8%; ELG1 DNA repair: 0%; Gal4-VP16 FLuc: -1%; IL1B secr inh: -4; DT40 TDP1 no CPT: inconclusive

Results for COc1ccccc1OCCn1c(NC(=O)c2ccccc2Cl)nc2ccccc21 ?
TDP1 cell CPT: 23µM*; DT40 TDP1 no CPT: 16µM*

Results for C/C(=N/Nc1ccc(F)cc1)c1ccc(Cl)s1 ?
TDP1 cell CPT: -2%; RORgamma inh: 16%; ELG1 DNA repair: 10%; Gal4-VP16 FLuc: 14%; IL1B secr inh: 7; DT40 TDP1 no CPT: 0%

How did COc1ccccc1C(=O)N(CCC1CCCN1C)c1nc2ccccc2s1 (stereo not drawn) do in these assays?
TDP1 cell CPT: -24%; RORgamma inh: 7.1µM*; ELG1 DNA repair: inconclusive; Gal4-VP16 FLuc: inconclusive; IL1B secr inh: -78*; DT40 TDP1 no CPT: inconclusive

What do the screens show for `CCCN1CCN(c2cc3c(cc2F)c(=O)c(S(=O)(=O)c2ccc(Cl)cc2)cn3C)CC1`?
TDP1 cell CPT: inconclusive; DT40 TDP1 no CPT: 23µM*

What do the screens show for `CCOc1cc(CO)cc(Br)c1OCC(=O)O`?
TDP1 cell CPT: -1%; IL1B secr inh: 9; DT40 TDP1 no CPT: -18%

Screens deposited in PubChem BioAssay by National Center for Advancing Translational Sciences (NCATS).
